Experimental data reported in PubChem BioAssay.
Results filed as inconclusive are left out. Active and inactive are the calls of the source.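 Rule for the calls, unless noted: active = inhibition over a set limit, the all-compound mean plus 3 SD, in both replicate runs; inconclusive = over that limit in just one replicate run; inactive = at or under that limit in both runs.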

How the values were obtained:
[1] = reducers of endogenous Her2 protein level, primary screen, SKBR3 breast tumor cells, AlphaScreen, ATP viability (AID 461;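 active = Her2 level under about 52% in both replicate screens, with viability over 70% of control, limit read from the data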;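 for Her2 level: lower value means less Her2 protein in the cells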;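 for viability: percent of carrier control wells set as 100% viability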); conditions: 18-24 h, measured here: SKBR3 viability, ATP luminescence, at 10 µM
[2] = molecular target: Receptor tyrosine-protein kinase erbB-2 (Homo sapiens) (UniProt P04626); experiment: as above; conditions: 18-24 h, at 10 µM, stronger effect = lower value
[3] = SK-BR-3 cell growth inhibitors, pilot screen, 24 h, human (AID 572;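 active = viability at or below 10% of carrier control in both of two separate runs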;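 note: compound exposure lasted between 18 and 24 h rather than exactly 24 h; 100% = carrier-treated control wells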); conditions: SK-BR-3 viability, CellTiter-Glo luminescence, at 10 µM, stronger effect = lower value
[4] = HUVEC growth inhibition – cell-based, human, primary screen (AID 575;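 active = viability at or below 30% in both replicate assays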;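 note: 100% = median of untreated cell wells with 0.1% DMSO on each plate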); conditions: HUVEC proliferation, CellTiter-Glo luminescence, 72 h; at 10 µM; stronger effect = lower value
[5] = growth inhibitors of H69AR lung tumor, primary screen, human, duplicate replicates (AID 580;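 active = viability at or under a set limit in both replicates, limit being median viability minus 3 SD, cut at about 48% in these data, passing the limit was not always enough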;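 note: 100% = mean luminescence of untreated wells and 0% = no signal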); conditions: H69AR lung tumor cells viability, ATP luminescence, 72 h; at 10 µM; stronger effect = lower value
[6] = reversal of MRP1-mediated doxorubicin resistance, pilot screen, H69AR cells, doxorubicin co-treatment (AID 601;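 active = viability loss from added drug above about 55%, and viability with drug at most 40%, in both replicates, limit read from the data, passing the limit was not always enough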); conditions: CellTiter-Glo, 72 h, at 10 µM; for differential viability (reversal): stronger effect = higher value
[7] = 384-well plate pilot, post-Golgi transport modulator project, inhibition of yeast transport mutant growth (AID 636; in the data active = inhibition above about 31%); conditions: absorbance 615 nm, about 18 h, stronger effect = higher value
[8] = growth suppression of yeast trafficking mutant, preliminary HTS, modulators of trafficking downstream of Golgi apparatus project, 1536-format plate, OD 615 nm (AID 637; in the data active = inhibition above about 30%); conditions: yeast transport mutant growth, absorbance 615 nm, 18 h; stronger effect = higher value
[9] = OD615 S. cerevisiae growth inhibition, permissive medium, pilot counter-assay, permissive growth control for S. cerevisiae lifespan shortening project (AID 705;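 active = growth inhibition above 25% in both replicates, a cutoff set 3 SD above the mean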); conditions: OD615, 24 h, at 10 µM, stronger effect = higher value
[10] = Restrictive medium S. cerevisiae growth inhibition, OD615, pilot screen of yeast lifespan reduction project, restrictive growth control (AID 706;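 active = growth inhibition above a set limit, 3 SD over mean compound inhibition, in both replicates, cut at about 43% in these data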;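 note: modified DeaD lifespan yeast strain shifted to restrictive glucose medium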); conditions: OD615, 48 h, at 10 µM, stronger effect = higher value
[11] = viability gain of MRP-1-high H69AR cells under doxorubicin, pilot screen, MRP-1 activator project, CellTiter-Glo, duplicate (AID 807;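 active = viability increase at or above a cutoff of the median across tested compounds plus 3 SD, cut at about 8.5% in these data, passing the limit was not always enough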;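 note: compound pretreatment 18-22 h then 72 h combined with doxorubicin; 0% = doxorubicin alone and 100% = vehicle without doxorubicin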); conditions: H69AR viability with doxorubicin, CellTiter-Glo luminescence; at 10 µM; stronger effect = higher value
[12] = growth suppression of beta-catenin knockout HCT116, pilot screen, human colon tumor cells (AID 823;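 active = cell viability at or below a set limit in both duplicate runs, the limit being the all-compound median minus 4 SD, cut at about 23% in these data, passing the limit was not always enough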;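 note: 0% = wells killed by 20 µM Hyamine and 100% = untreated DMSO cell wells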); conditions: CellTiter-Glo, 60 h, at 10 µM, stronger effect = lower value
[13] = growth suppression of PTEN-deleted HCT116, pilot screen, cell-based, HCT116 clonal line, CellTiter-Glo (AID 824;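 active = viability at or below 27.92% in each of two runs, the all-compound median minus 4 SD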;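 note: 0% = 20 µM Hyamine control and 100% = vehicle cell control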); conditions: 60 h, at 10 µM, stronger effect = lower value
[14] = inhibitors of the yeast RAM network, pilot screen, dse1pr::URA3 reporter, 5-FOA selection (AID 869);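 note: 0% = DMSO wells with no growth and 100% = 10 µM 1-NA-PP1 with full growth; RAM network block rescues cells from 5-FOA so hits raise OD615 growth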; conditions: S. cerevisiae dse1pr::URA3 5-FOA growth, OD615, 2 d; at 10 µM; stronger effect = higher value; strain carries analog-sensitive mutant Cbk1 kinase
[15] = RAM signaling pathway blockade in yeast – S. cerevisiae, Pdr1DBD-CYC8 efflux-inhibited sensitized strain, primary screen (AID 1298;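 active = RAM network inhibition above 8.4% in each of two replicates, 3 SD over the compound average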;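 note: 0% = DMSO untreated cells without growth and 100% = 10 µM 1-NA-PP1 full growth; higher means more yeast growth rescued from 5-FOA killing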); conditions: S. cerevisiae cbk1-as DSE1-URA3 strain, 5-FOA growth OD615, 2 d; at 50 µM; stronger effect = higher value
[16] = H69AR cells + 2 uM doxorubicin, measured here: viability with 2 uM doxorubicin, stronger effect = lower value
[17] = H69AR cells, compound alone cytotoxicity

Sequence of Receptor tyrosine-protein kinase erbB-2 (Homo sapiens) (P04626 whole entry, looked up): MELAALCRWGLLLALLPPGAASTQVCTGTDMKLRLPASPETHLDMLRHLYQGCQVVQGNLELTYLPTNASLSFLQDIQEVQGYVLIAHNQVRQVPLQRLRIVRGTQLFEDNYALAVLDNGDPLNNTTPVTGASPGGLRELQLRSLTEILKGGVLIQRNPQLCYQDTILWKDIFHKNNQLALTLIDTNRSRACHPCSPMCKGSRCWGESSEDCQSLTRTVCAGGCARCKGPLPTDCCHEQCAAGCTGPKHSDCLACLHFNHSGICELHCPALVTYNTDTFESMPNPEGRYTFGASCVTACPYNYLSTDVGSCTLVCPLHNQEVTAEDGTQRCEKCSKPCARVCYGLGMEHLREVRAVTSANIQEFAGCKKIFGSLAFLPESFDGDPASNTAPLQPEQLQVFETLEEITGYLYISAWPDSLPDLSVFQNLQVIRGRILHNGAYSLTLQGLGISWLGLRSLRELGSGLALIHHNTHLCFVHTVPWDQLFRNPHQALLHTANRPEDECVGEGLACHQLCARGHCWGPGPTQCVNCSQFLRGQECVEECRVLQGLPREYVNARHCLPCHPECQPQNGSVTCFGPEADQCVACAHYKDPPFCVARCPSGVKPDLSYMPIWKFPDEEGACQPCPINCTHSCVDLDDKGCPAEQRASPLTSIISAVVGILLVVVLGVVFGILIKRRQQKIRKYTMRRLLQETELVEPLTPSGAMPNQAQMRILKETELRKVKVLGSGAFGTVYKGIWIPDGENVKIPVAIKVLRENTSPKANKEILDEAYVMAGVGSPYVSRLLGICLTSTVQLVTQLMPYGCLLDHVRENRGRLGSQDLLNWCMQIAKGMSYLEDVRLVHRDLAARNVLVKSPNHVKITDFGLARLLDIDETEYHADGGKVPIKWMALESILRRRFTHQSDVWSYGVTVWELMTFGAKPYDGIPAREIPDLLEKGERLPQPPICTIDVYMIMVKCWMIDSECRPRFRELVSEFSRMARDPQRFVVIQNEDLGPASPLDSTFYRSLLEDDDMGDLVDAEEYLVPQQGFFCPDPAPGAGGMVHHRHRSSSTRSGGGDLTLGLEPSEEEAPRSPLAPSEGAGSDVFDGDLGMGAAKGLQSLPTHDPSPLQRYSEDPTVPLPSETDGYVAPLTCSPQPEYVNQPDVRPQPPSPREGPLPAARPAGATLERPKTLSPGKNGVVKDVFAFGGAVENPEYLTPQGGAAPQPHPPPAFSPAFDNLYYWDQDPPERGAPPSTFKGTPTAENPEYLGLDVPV

O=C(C1CCCN(S(=O)(=O)c2cccnc2)C1)N1CCn2c1nc1ccccc12 (centres undefined)
90.5%: viability [1]
86.1%: viability [6, 16]
95.8%: viability [6, 17]
inactive: Her2 level [2] 103% | viability [3] 90.5% | viability [4] 105% | viability [5] 95.8% | differential viability (reversal) ([6]; H69AR cells + 2 uM doxorubicin) 9.65% | inhibition [7] 0.51% | inhibition [8] -0.33% | growth inhibition [9] 5.56% | growth inhibition [10] 4.04% | viability increase [11] 0.72% | viability [12] 101% | viability [13] 99.3% | inhibition [14] 0.46% | RAM network inhibition [15] 1.55%

O=C(NCCc1c[nH]c2ccccc12)c1cnc2n(c1=O)CCS2
87.1%: viability [6, 16]
82%: viability [6, 17]
92%: viability [1]
inactive: Her2 level [2] 83% | viability [3] 92% | viability [4] 81.8% | viability [5] 82% | differential viability (reversal) ([6]; H69AR cells + 2 uM doxorubicin) -5.14% | inhibition [7] -3.07% | inhibition [8] 1.8% | growth inhibition [9] -5.46% | growth inhibition [10] 2.1% | viability increase [11] -3.94% | viability [12] 96.6% | viability [13] 95.7% | inhibition [14] 0.62% | RAM network inhibition [15] 6.77%

CCCc1cc(C(=O)Nc2sc3c(c2C#N)CCC3)no1
29.8%: viability [6, 17]
inactive: Her2 level [2] 77.5% | viability [3] 86.5% | viability [4] 58% | differential viability (reversal) ([6]; H69AR cells + 2 uM doxorubicin) -25.9% | inhibition [7] -2.05% | inhibition [8] -4.5% | growth inhibition [9] 4.12% | growth inhibition [10] 0.215% | viability increase [11] -2.05% | viability [12] 92.2% | viability [13] 87.1% | inhibition [14] -0.06% | RAM network inhibition [15] -1.49%
86.5%: viability [1]
active: viability [5] 29.8%
55.6%: viability [6, 16]

COc1ccc(CCNC(=O)CSc2nnnn2-c2ccccc2OC)cc1OC
89.1%: viability [6, 16]
91%: viability [1]
inactive: Her2 level [2] 99.5% | viability [3] 91% | viability [4] 102% | viability [5] 90.1% | differential viability (reversal) ([6]; H69AR cells + 2 uM doxorubicin) 0.99% | inhibition [7] -7.33% | inhibition [8] -0.5% | growth inhibition [9] -2.03% | growth inhibition [10] 2.95% | viability increase [11] -2.14% | viability [12] 86.9% | viability [13] 92.3% | inhibition [14] 1.64% | RAM network inhibition [15] 6.51%
90.1%: viability [6, 17]

COc1ccc(N2CCN(C(c3ccccc3)c3sc4nc(C)nn4c3O)CC2)cc1 (centres undefined)
98.4%: viability [6, 16]
inactive: Her2 level [2] 101% | viability [3] 91.5% | viability [4] 82.2% | viability [5] 90% | differential viability (reversal) ([6]; H69AR cells + 2 uM doxorubicin) -8.41% | inhibition [7] -4.93% | inhibition [8] -2.17% | growth inhibition [9] 1.81% | growth inhibition [10] -0.505% | viability increase [11] -1.28% | viability [12] 96.8% | viability [13] 97.3% | inhibition [14] 2.81% | RAM network inhibition [15] -0.02%
90%: viability [6, 17]
91.5%: viability [1]

CCCOc1ccc(NC2=CC(=O)CC(C)(C)C2)cc1
100%: viability [1] | viability [6, 17]
inactive: Her2 level [2] 103% | viability [3] 100% | viability [4] 87.2% | viability [5] 100% | differential viability (reversal) ([6]; H69AR cells + 2 uM doxorubicin) 7.44% | inhibition [7] -6.89% | inhibition [8] 2.13% | growth inhibition [9] -2.65% | growth inhibition [10] -14.7% | viability increase [11] 1.27% | viability [12] 95.4% | viability [13] 94.2% | inhibition [14] 3.14% | RAM network inhibition [15] 6.91%
93%: viability [6, 16]

Cc1ccc(Cn2c(=O)c3ccccc3n3c(CCC(=O)O)nnc23)cc1
91.9%: viability [6, 16]
107%: viability [1]
inactive: Her2 level [2] 100% | viability [3] 107% | viability [4] 92.5% | viability [5] 98.9% | differential viability (reversal) ([6]; H69AR cells + 2 uM doxorubicin) 7.02% | inhibition [7] -5.07% | inhibition [8] 0.33% | growth inhibition [9] 2.68% | growth inhibition [10] 7.7% | viability increase [11] -1.33% | viability [12] 107% | viability [13] 98.7% | inhibition [14] 2.29% | RAM network inhibition [15] 6.3%
98.9%: viability [6, 17]

COc1ccc(NS(=O)(=O)c2ccc(NC(C)=O)cc2)cc1OC
active: inhibition [8] 35.7%
inactive: Her2 level [2] 99% | viability [3] 98.5% | viability [4] 83.5% | viability [5] 94.5% | differential viability (reversal) ([6]; H69AR cells + 2 uM doxorubicin) 4.97% | inhibition [7] 2.69% | growth inhibition [9] 0.65% | growth inhibition [10] -9.44% | viability increase [11] 0.44% | viability [12] 85.4% | viability [13] 85.2% | inhibition [14] 1.85% | RAM network inhibition [15] -1.59%
98.5%: viability [1]
94.5%: viability [6, 17]
89.5%: viability [6, 16]

O=C(NCCSc1c[nH]c2ccccc12)c1ccc(Br)o1
75.8%: viability [6, 16]
inactive: Her2 level [2] 94.5% | viability [3] 104% | viability [4] 47.8% | viability [5] 54.6% | differential viability (reversal) ([6]; H69AR cells + 2 uM doxorubicin) -21.1% | inhibition [7] -2.93% | inhibition [8] 1.17% | growth inhibition [9] -10.7% | growth inhibition [10] -12.6% | viability increase [11] -3.97% | viability [12] 106% | viability [13] 93.6% | inhibition [14] 1.83% | RAM network inhibition [15] 3.28%
104%: viability [1]
54.6%: viability [6, 17]

CC(C)C(C(=O)Nc1ccc2c(c1)OCCO2)N1C(=O)c2ccccc2C1=O (centres undefined)
94.8%: viability [6, 16]
91%: viability [1]
inactive: Her2 level [2] 102% | viability [3] 91% | viability [4] 99.8% | viability [5] 104% | differential viability (reversal) ([6]; H69AR cells + 2 uM doxorubicin) 8.75% | inhibition [7] 0.77% | inhibition [8] -10.7% | growth inhibition [9] -11.7% | growth inhibition [10] -13.3% | viability increase [11] -0.14% | viability [12] 99.1% | viability [13] 97.7% | inhibition [14] 1.34% | RAM network inhibition [15] 2.58%
104%: viability [6, 17]

COc1ccccc1S(=O)(=O)Cc1ccc(C(=O)N2CCN(c3ccccn3)CC2)o1
82.1%: viability [6, 16]
88.9%: viability [6, 17]
101%: viability [1]
inactive: Her2 level [2] 84.5% | viability [3] 101% | viability [4] 87.8% | viability [5] 88.9% | differential viability (reversal) ([6]; H69AR cells + 2 uM doxorubicin) 6.81% | inhibition [7] -3.47% | inhibition [8] -1.97% | growth inhibition [9] -6.28% | growth inhibition [10] -10.3% | viability increase [11] -1.97% | viability [12] 92.8% | viability [13] 85.1% | inhibition [14] 0.76% | RAM network inhibition [15] 0.78%

Cc1ccc(C(C)C)c(OCCCN2CC(C)OC(C)C2)c1 (centres undefined)
99%: viability [6, 16]
98.5%: viability [1]
89.4%: viability [6, 17]
inactive: Her2 level [2] 85% | viability [3] 98.5% | viability [4] 101% | viability [5] 89.4% | differential viability (reversal) ([6]; H69AR cells + 2 uM doxorubicin) -9.6% | inhibition [8] 27.7% | growth inhibition [9] -7.86% | growth inhibition [10] -13.4% | viability increase [11] -2.59% | viability [12] 78.5% | viability [13] 89.3% | inhibition [14] 0.705% | RAM network inhibition [15] 1.47%
active: inhibition [7] 75.4%
